Screening data from PubChem.
A selection: hits, their analogues and other compounds. The true share with any hit is near 19%.
DT40 TDP1 no CPT = qHTS for Inhibitors of human tyrosyl-DNA phosphodiesterase 1 (TDP1): qHTS in cells in absence of CPT; DT40 Tdp1-/- hTDP1 cells, no CPT, ATP luminescence, 48 h; 420,000 tested, 15% active; Potency, µM (series often up to 46.2 µM), for the others: top-dose activity change, negative = growth inhibition, usual class: inhibitors; also: potency is read from the fitted curve at half-maximal effect; nearly all actives have a fitted effect of over 55% in size
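Luminescent ATP content (CellTiter-Glo) served as the growth readout. Knockout chicken DT40 cells expressing human TDP1 were exposed to compounds without camptothecin for a minimum 48 hr at 37 °C.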
ELG1 repair inh = inhibitors of ELG1-dependent DNA repair in HEK293T cells. 330,000 tested, 2.3% active. HEK293T ELG1-luciferase reporter, luminescence, 16 h; DNA damage induced by 5-fluorouridine. AID 504467. Potency, µM (top dose mostly 46.1 µM), inactives show at the highest dose activity change, negative = inhibition, most hits filed as inhibitors; also: potency is read from the fitted curve at half-maximal effect; nearly all actives have a fitted effect of over 55% in size
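Overnight (16 hr) co-exposure of 2,000 cells/well to 5-fluorouridine and compound at 37 °C preceded detection. Luciferase was quantified via ONE-Glo luminescence; loss of signal denotes inhibition.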
DT40 TDP1 CPT = DT40-hTDP1 cell growth loss with CPT | AID 686979 | Potency, µM (highest dose often 46.2 µM), without a hit: at the highest dose activity change, negative = growth inhibition, usual class: inhibitors | 420,000 tested, 12% active | chicken DT40 Tdp1-/-;hTDP1 cells + 20 nM CPT, ATP luminescence, 48 h; also: potency is read from the fitted curve at half-maximal effect; nearly all actives have a fitted effect of over 55% in size
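Chicken DT40 Tdp1-/- cells complemented with human TDP1, 400 cells/well, exposed to compounds plus 20 nM camptothecin for at least 48 h at 37 C; viability read as ATP content by CellTiter-Glo luminescence.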
HT1080-NT tox = kills 2HG-producing HT-1080-NT fibrosarcoma cells; Potency, µM (top dose mostly 46.1 µM), for inactives: at the top dose activity, negative = less viability, most hits filed as cytotoxic; HT-1080-NT fibrosarcoma viability, CellTiter-Glo ATP luminescence, 48 h; 360,000 tested, 1.6% active;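 also: NT is the 2HG producing partner of a matched IDH1 knockdown line; potency is read from the fitted curve at half-maximal effect; 0% = DMSO-treated cells and -100% = media-only wells without cells; nearly all actives have a fitted effect of over 55% in size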
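HT-1080-NT fibrosarcoma cells (2HG-overproducing), 750 cells/well in RPMI with 5% FBS, dosed after 2 h and incubated 48 h at 37C. CellTiter-Glo luminescence normalized to DMSO and no-cell wells; concentration-response curves fitted and classed.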
IL-1B inflam inh = blocks inflammasome-driven IL-1 beta release; THP-1 LPS/ATP IL-1B secretion, AlphaLISA, 16 h; stronger effect = lower value; activity change, % at 57.5 µM; 360,000 tested, 4.7% active; AID 743279; in the data active = activity change below about -50%; inconclusive = mostly about -30% to -49%
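THP-1 cells pretreated 1 hr with compounds (up to 57.5 uM final), then stimulated with LPS (250 ng/mL final) plus ATP (1.25 mM final); secreted IL-1B measured by AlphaLISA after 16 hr, decreased signal indicating inhibition.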
HT1080 IDH1KD tx = kills HT-1080 cells with IDH1 knockdown; HT-1080 IDH1 knockdown viability, ATP luminescence, 48 h; Potency, µM (top dose mostly 46.1 µM), without a hit: at the highest dose activity, negative = toxicity, actives largely listed as cytotoxic; 360,000 tested, 2% active; AID 686971;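 also: potency is read from the fitted curve at half-maximal effect; 0% = DMSO wells and -100% = cell-free medium wells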
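Knockdown cells (IDH1KD HT-1080) received compounds 2 h after plating at 750 cells/well and were kept 48 h at 37 °C in 5% FBS RPMI. A CellTiter-Glo luminescence read gave % activity for curve fitting.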
Numbers without * were called inactive; ? = inconclusive; / = not tested or not shown; [ ] = remark or other dose. Unless noted, calls follow the shape of the dose curve; as a rule, active = well fitted curve in the direction sought with a large enough effect; inconclusive = small, poorly fitted or top-dose-only effect, or another doubt; inactive = no such curve, though single readings can be large; an effect the other way counts as inactive or inconclusive. Unless noted, % is scaled to controls: 0 for no effect and ±100 for the full control effect.

SMILES	DT40 TDP1 no CPT	ELG1 repair inh	DT40 TDP1 CPT	HT1080-NT tox	IL-1B inflam inh	HT1080 IDH1KD tx
CN(C(=O)COC(=O)c1ccccc1Cc1ccccc1)c1c(N)n(Cc2ccccc2)c(=O)[nH]c1=O	-15%	-9%	-5%	-6%	-11	-15%
O=C(NCCSCc1ccccc1)c1ccc(C2SCC(=O)N2Cc2ccccc2)cc1 (stereo not given)	?	?	?	-26%	?	-28%
CC(/C=N/NC(=S)Nc1cccc(S(=O)(=O)N(C)C)c1)c1ccccc1 (stereo not given)	?	4%	?	10%	53	13%
CC(C)CNC(=O)c1cccc(Cn2cc(Cl)cn2)c1	-22%	-3%	-17%	15%	-9	8%
COc1ccc([C@H]2C[C@H](O)[C@@H](n3cc(COC(=O)c4ccccc4)nn3)CN2C(=O)C2CCCCC2)cc1	?	/	6%	-4%	-16	-6%
CCN1C(=O)c2ccccc2Sc2ccc(C(=O)NCCCN(CC(C)C)CC(C)C)cc21	16µM*	-23%	15µM*	-9%	-65*	9%
CCOc1cc(/C=C/C(=O)OCC(=O)NC2CCS(=O)(=O)C2)ccc1OCc1ccccc1 (stereo not given)	-9%	25%	22%	-1%	14	-4%
COc1ccc2cc(C(C)C(=O)N3CCC(C)CC3)ccc2c1 (stereo not given)	?	-13%	16µM*	15µM*	?	?
COc1ccc(-c2c[n+]3c4n2CCCCC4=C(c2ccc(Br)cc2)C3)cc1	10µM*	?	6.5µM*	?	-98*	?
CC(=O)Nc1ccc(S(=O)(=O)NCCC(=O)NCCCc2ccccc2)cc1	2%	-2%	6%	-1%	-11	3%
CC1CCN(CCCNC(=O)c2cc3c(=O)n(C)c4ccccc4c3n2C)CC1	33µM*	?	23µM*	-18%	-66*	-9%
CCOC(=O)N1CCN(C(=O)C[C@@H]2C[C@@]3(C(=O)OCC)CCCC=C3N(CCC3=CCCCC3)C2=O)CC1	16µM*	/	?	?	-14	?
Cn1c(NC(=O)c2cccs2)c(-c2cccs2)c(=O)c2ccccc21	-27%	-1%	23µM*	-10%	12	-6%
COc1ccc(OC)c(NC(=O)CN2C(=O)CCc3cc(S(=O)(=O)N4CCCCC4)ccc32)c1	?	/	26µM*	/	/	/
CCOC(=O)C1CCCN(C(=O)Cn2ncc3c([nH]c4ccccc43)c2=O)C1 (stereo not given)	?	3%	?	9%	-84*	6%
Cc1cccc(CSc2nnc(CCCCCNC(=O)OC(C)(C)C)o2)c1	16µM*	?	?	-4%	15	-24%
CCOc1ccc(NS(=O)(=O)c2ccc3[nH]cc(C(=O)NC(C)CC)c(=O)c3c2)cc1 (stereo not given)	21µM*	11%	?	-18%	-13	-30%
COc1ccc(-n2c(SCC(=O)NC3CCCCC3)nc3c([nH]c4ccccc43)c2=O)cc1	21µM*	/	?	/	/	/
COc1cccc(C(=O)c2sc(Nc3ccc(F)c(Cl)c3)nc2N)c1	-16%	/	2%	/	/	/
O=C(O)[C@@H]1CN[C@@H](C(=O)O)C1	-16%	/	9%	/	/	/
CCCS(=O)(=O)c1nc(S(=O)(=O)c2ccc(C)cc2)c(NCc2ccccc2)s1	?	/	-27%	/	/	/
COc1ccccc1NC(=O)Cn1nc(-c2ccc(Cl)cc2)c2ccccc2c1=O	-26%	-4%	-29%	-25%	4	-24%
CCOc1cc(/C=N\Nc2ncc(F)c(N3CCOCC3)n2)ccc1Oc1nc(Cl)ncc1F	1.8µM*	23µM*	5.2µM*	?	-83*	?
COc1ccc2ccccc2c1CNC(C)CCc1ccccc1 (stereo not given)	?	-15%	9.2µM*	?	/	18µM*
O=C(NCCC1=CCCCC1)c1cc(-c2ccccn2)nc2ccccc12	9%	4%	8%	9%	10	8%
COCC(=O)N[C@H]1C=C[C@@H](CC(=O)OC)O[C@@H]1CO	0%	/	-2%	19%	20	11%
